Where “and” joins values, the source holds several entries; their conditions need not be identical. Identical values can stand only once. Results filed as inconclusive are left out. A number with no mark means an inactive call. Calls of active or inactive are those of the source. The call rests on the fitted dose curve; in most records, active means well fitted curve in the direction sought with a large enough effect; inconclusive means small, poorly fitted or top-dose-only effect, or another doubt; inactive means no such curve, though single readings can be large; an effect the other way counts as inactive or inconclusive.
test: qHTS of pediatric cancer cell lines to identify multiple opportunities for drug repurposing: Confirmatory screen for NB1643 cells (AID 1347109); conditions: NB1643 neuroblastoma cell viability; series mostly up to 45.9 µM; activity change, negative = cytotoxic: at the top concentration; further: nearly all actives have a fitted effect of over 45% in size;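 on activity change, negative = cytotoxic: plate controls were DMSO for no effect and bortezomib for full effect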
Outline: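 Viability after 48 h compound treatment at 37C, 500-1,000 cells/well, read as ATP luminescence with CellTiter-Glo. Primary screens used 11-point (MIPE, 0.78 nM-46 µM) or 8-point (NPC, 0.59 nM-46 µM) final concentrations; follow-up screens used 11-point dilutions.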
Potency means the concentration at half of the fitted maximal effect.

Row | Structure (SMILES) | Potency | activity change, negative = cytotoxic
1 | N[C@@H](Cc1ccc(N(CCCl)CCCl)cc1)C(=O)O | 6.57 µM (active) | 
2 | C[C@H]1O[C@@H](O[C@H]2[C@@H](O)C[C@H](O[C@H]3[C@@H](O)C[C@H](O[C@H]4CC[C@@]5(C)[C@H](CC[C@@H]6[C@@H]5CC[C@]5(C)[C@@H](C7=CC(=O)OC7)CC[C@]65O)C4)O[C@@H]3C)O[C@@H]2C)C[C@H](O)[C@@H]1O | 0.329 µM (active) | 
3 | COC[C@@H](NC(C)=O)C(=O)NCc1ccccc1 |  | -4.84%
4 | O=P1(NCCCl)OCCCN1CCCl (configuration not stated) |  | 6.92%
5 | C[C@@H]1O[C@@H](O[C@H]2C[C@@H](O)[C@]3(CO)[C@H]4[C@H](O)C[C@]5(C)[C@@H](C6=CC(=O)OC6)CC[C@]5(O)[C@@H]4CC[C@]3(O)C2)[C@H](O)[C@H](O)[C@H]1O | 369 nM (active) and 585 nM (active) | 
6 | Cn1c(CCCC(=O)O)nc2cc(N(CCCl)CCCl)ccc21 | 16.5 µM (active) | 
7 | O=c1[nH]c2ccccc2n1CCCN1CCC(n2c(=O)[nH]c3cc(Cl)ccc32)CC1 | 7.37 µM (active) | 
8 | C[C@@H]1[C@@H](CC(C[C@H]2O[C@@H]3O[C@]4(C)CC[C@@H]5[C@H](C)CC[C@@H]([C@H]2C)[C@@]35OO4)C[S+](=O)([O-])c2ccc(COC(=O)N(C)C)cc2)O[C@@H]2O[C@]3(C)CC[C@H]4[C@H](C)CC[C@@H]1[C@@]24OO3 (some centres not stated) | 0.414 µM (active) | 
9 | Cc1sc2c(c1C)C(c1ccc(Cl)cc1)=N[C@@H](CC(=O)OC(C)(C)C)c1nnc(C)n1-2 | 1.31 µM (active) | 

test: qHTS of pediatric cancer cell lines to identify multiple opportunities for drug repurposing: Confirmatory screen for A673 cells (AID 1347110); conditions: A673 Ewing sarcoma cell viability; series mostly up to 45.9 µM; activity change, negative = cytotoxicity: at the top concentration; further: nearly all actives have a fitted effect of over 65% in size;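 on activity change, negative = cytotoxicity: plate controls were DMSO neutral control for no effect and bortezomib positive control for full effect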
Outline: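 qHTS titration format: primary MIPE 0.78 nM-46 µM (11 pts), NPC 0.59 nM-46 µM; confirmation 11 pts. 48 h, CTG luminescence.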

Row | Structure (SMILES) | Potency | activity change, negative = cytotoxicity | outcome
10 | N[C@@H](Cc1ccc(N(CCCl)CCCl)cc1)C(=O)O | 16.5 µM (active) |  | 
11 | C[C@H]1O[C@@H](O[C@H]2[C@@H](O)C[C@H](O[C@H]3[C@@H](O)C[C@H](O[C@H]4CC[C@@]5(C)[C@H](CC[C@@H]6[C@@H]5CC[C@]5(C)[C@@H](C7=CC(=O)OC7)CC[C@]65O)C4)O[C@@H]3C)O[C@@H]2C)C[C@H](O)[C@@H]1O | 0.465 µM (active) |  | 
12 | COC[C@@H](NC(C)=O)C(=O)NCc1ccccc1 |  | 6.29% | 
13 | C=C(C)[C@H]1Cc2c(ccc3c2O[C@@H]2COc4cc(OC)c(OC)cc4[C@@H]2C3=O)O1 | 3.69 µM (active) |  | 
14 | O=P1(NCCCl)OCCCN1CCCl (configuration not stated) |  |  | inactive
15 | C[C@@H]1O[C@@H](O[C@H]2C[C@@H](O)[C@]3(CO)[C@H]4[C@H](O)C[C@]5(C)[C@@H](C6=CC(=O)OC6)CC[C@]5(O)[C@@H]4CC[C@]3(O)C2)[C@H](O)[C@H](O)[C@H]1O | 329 nM (active) and 282 nM (active) |  | 
16 | C[C@@H]1[C@@H](C(=O)C[C@H]2O[C@@H]3O[C@]4(C)CC[C@@H]5[C@H](C)CC[C@@H]([C@H]2C)[C@@]35OO4)O[C@@H]2O[C@]3(C)CC[C@H]4[C@H](C)CC[C@@H]1[C@@]24OO3 | 6.57 µM (active) |  | 
17 | O=c1[nH]c2ccccc2n1CCCN1CCC(n2c(=O)[nH]c3cc(Cl)ccc32)CC1 | 26.1 µM (active) |  | 
18 | Cc1sc2c(c1C)C(c1ccc(Cl)cc1)=N[C@@H](CC(=O)OC(C)(C)C)c1nnc(C)n1-2 |  | 11.7% | 

test: qHTS of pediatric cancer cell lines to identify multiple opportunities for drug repurposing: Confirmatory screen for SK-N-MC cells (AID 1347111); conditions: SK-N-MC cell viability; series mostly up to 45.9 µM; activity change, negative = cytotoxic: at the top concentration;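 further: cells exposed to compound for 48 h before the readout; nearly all actives have a fitted effect of over 70% in size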;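 on activity change, negative = cytotoxic: plate controls were DMSO for no effect and bortezomib for full effect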
Outline: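 SK-N-MC cells at 500-1,000 cells/well in growth media were pre-incubated 5 h, then exposed to compounds at 11-point dilutions for 48 h at 37 degrees C, 5% CO2. Viability was read as CellTiter-Glo luminescence.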

Row | Structure (SMILES) | Potency | activity change, negative = cytotoxic
19 | N[C@@H](Cc1ccc(N(CCCl)CCCl)cc1)C(=O)O | 2.61 µM (active) | 
20 | C[C@H]1O[C@@H](O[C@H]2[C@@H](O)C[C@H](O[C@H]3[C@@H](O)C[C@H](O[C@H]4CC[C@@]5(C)[C@H](CC[C@@H]6[C@@H]5CC[C@]5(C)[C@@H](C7=CC(=O)OC7)CC[C@]65O)C4)O[C@@H]3C)O[C@@H]2C)C[C@H](O)[C@@H]1O | 0.131 µM (active) | 
21 | C=C(C)[C@H]1Cc2c(ccc3c2O[C@@H]2COc4cc(OC)c(OC)cc4[C@@H]2C3=O)O1 | 1.65 µM (active) | 
22 | O=P1(NCCCl)OCCCN1CCCl (configuration not stated) |  | -92.8%
23 | C[C@@H]1O[C@@H](O[C@H]2C[C@@H](O)[C@]3(CO)[C@H]4[C@H](O)C[C@]5(C)[C@@H](C6=CC(=O)OC6)CC[C@]5(O)[C@@H]4CC[C@]3(O)C2)[C@H](O)[C@H](O)[C@H]1O | 131 nM (active) and 293 nM (active) | 
24 | C[C@@H]1[C@@H](C(=O)C[C@H]2O[C@@H]3O[C@]4(C)CC[C@@H]5[C@H](C)CC[C@@H]([C@H]2C)[C@@]35OO4)O[C@@H]2O[C@]3(C)CC[C@H]4[C@H](C)CC[C@@H]1[C@@]24OO3 | 2.93 µM (active) | 
25 | Cn1c(CCCC(=O)O)nc2cc(N(CCCl)CCCl)ccc21 | 3.69 µM (active) | 
26 | O=c1[nH]c2ccccc2n1CCCN1CCC(n2c(=O)[nH]c3cc(Cl)ccc32)CC1 | 5.22 µM (active) | 
27 | C[C@@H]1[C@@H](CC(C[C@H]2O[C@@H]3O[C@]4(C)CC[C@@H]5[C@H](C)CC[C@@H]([C@H]2C)[C@@]35OO4)C[S+](=O)([O-])c2ccc(COC(=O)N(C)C)cc2)O[C@@H]2O[C@]3(C)CC[C@H]4[C@H](C)CC[C@@H]1[C@@]24OO3 (some centres not stated) | 0.293 µM (active) | 
